IL-2 act – qHTS of IL-2 Activators. IL-2 activation reporter assay, cell-based qHTS; stimulated with anti-CD3/CD4/CD28 beads; in transgenic mouse T cells. activation, % (series mostly up to about 46 µM). 0.065% of 360,000 active. AID 652025, 2013; in the data active means activation above about 50%; inconclusive means mostly about 30% to 49%
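Screening format: compound pinned onto unstimulated transgenic mouse T cells, 60 min incubation, then anti-CD3/anti-CD4/anti-CD28 bead stimulation for 18 hours at 37 degrees C, followed by EGFP and DsRed detection.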
Nrf2 ARE act – qHTS of Nrf2 Activators | AREc32 ARE-luciferase reporter (MCF7-derived line), luminescence, 24 h | Potency, µM (doses to about 46.1 µM), actives largely listed as activators | 0.31% of 410,000 active | AID 624171, 2012; further: nearly all actives have a fitted effect of over 65% in size
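Quantitative high-throughput format: AREc32 reporter cells, 1000 per well, received compound by pin transfer and were incubated 24 hr at 37 deg C, 5% CO2, before Steady-Glo luminescence detection.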
BRCA1 expr act – qHTS Assay to Identify Small Molecule Activators of BRCA1 Expression; AID 624202, 2012; Potency, µM (top dose mostly 46.1 µM), usual class: activators; MCF7-BRCA1-FFLuc reporter, luminescence, 48 h; response scale: scaled: vehicle 0%, 10 µM genistein 100%; 1.1% of 380,000 active; further: nearly all actives have a fitted effect of over 80% in size
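MCF7-BRCA1-FFLuc, 2000 cells/well; 2 h attach, 37 °C/5% CO2; compound 48 h; luciferase substrate 15 min; luminescence end-point. Norm. to genistein 10 microM max activation and DMSO; concentration-response curves fitted.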
ELG1 repair inh – qHTS screen for small molecules that inhibit ELG1-dependent DNA repair in human embryonic kidney (HEK293T) cells expressing luciferase-tagged ELG1. HEK293T ELG1-luciferase reporter, luminescence, 16 h; DNA damage induced by 5-fluorouridine. Potency, µM (series often up to 46.1 µM), usual class: inhibitors. 2.3% of 330,000 active; further: nearly all actives have a fitted effect of over 55% in size
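Overnight (16 hr) co-exposure of 2,000 cells/well to 5-fluorouridine and compound at 37 °C preceded detection. Luciferase was quantified via ONE-Glo luminescence; loss of signal denotes inhibition.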
Hits are given with their value; n = inactive; u = inconclusive; x = not tested or not shown; [ ] = another dose, or the depositor's remark. In the library only some 3.1% were active in any assay of this set; here they are far more common. Unless noted, the call rests on the fitted dose curve; in most records, active means well fitted curve in the direction sought with a large enough effect; inconclusive means small, poorly fitted or top-dose-only effect, or another doubt; inactive means no such curve, though single readings can be large; an effect the other way counts as inactive or inconclusive.

SMILES	IL-2 act	Nrf2 ARE act	BRCA1 expr act	ELG1 repair inh
O=C(CCSc1ccc(F)cc1)Nc1ccc(-n2cnnn2)cc1	n	n	n	18µM
Cc1cccc(-c2nsc(SCC(=O)N3CCCC3)n2)c1	n	n	u	u
CCc1ccc(CNc2ncnc3onc(-c4ccc(Cl)cc4)c23)cc1	x	n	n	x
Cc1ccc(-n2ncc3c(=O)n(CC(=O)N(C)C)cnc32)cc1C	n	n[9.22 µM]	n	u
CCCCN(C)CCCNC(=O)Cn1ncc2c3ccccc3n(Cc3cc(C)ccc3C)c2c1=O	x	n	x	x
CCOC(=O)C(=CNc1ccc(NC2=NCC(C)S2)cc1)C(=O)OCC (configuration not stated)	n	n	n	6.5µM
COc1ccc(OC)c(NS(=O)(=O)c2cccc3cccnc23)c1	n	n	n	n
Nc1nonc1-c1noc(CCCN2C(=O)c3ccccc3C2=O)n1	n	n	4.47µM	u
CCOc1ccc(C(=O)CC(C(=O)O)N2CCCCC2)cc1 (configuration not stated)	n	16µM	n	n
CCn1c(Oc2ccc(F)cc2)nc2c1c(=O)n(C)c(=O)n2C	n	n	n	8.2µM
COc1ccc(CCC(C)NC(=O)Cc2ccc(OC)c(OC)c2)c(OC)c1 (configuration not stated)	n	n	n	18.3µM
COc1ccc(-n2c(=O)[nH]c3cc(C(=O)NCCc4ccccc4)ccc3c2=O)cc1OC	n	n	n	21µM
NNC(=O)c1[nH]c2ccc(Br)cc2c1-c1ccccc1	n	n	n	u
CN(Cc1ccccc1)C(=O)c1ccc(NC(=O)Cc2cccc([N+](=O)[O-])c2)cc1	n	n	n	n
Clc1ccccc1OCCn1nnc2ccccc21	n	n	11.2µM	u
CCN(CC)S(=O)(=O)c1ccc(N2CCOCC2)c(NC(=O)Cc2ccccc2F)c1	n	n	n	18µM
Clc1cccc(-c2nc(NCc3cccnc3)c3ccccc3n2)c1	n	n	n	7.31µM
O=C(COc1ccc2oc(-c3ccccc3)cc(=O)c2c1)Nc1ccccc1	n	n	n	u
CCOC(=O)c1sc(NC(=O)C(C)(C)C)cc1C	n	n	3.16µM	u
COc1ccc(/C=N\Nc2ncc(F)c(N3CCOCC3)n2)cc1OC	n	n	n	18µM
CCOCCCNC(=O)c1cc(=O)[nH]c2ccc(S(=O)(=O)N3CCCC3)cc12	x	n	n	x
CN(C)N1C(N)=C(C#N)C(c2cccc3ccccc23)C2=C1CC(c1ccccc1)CC2=O (configuration not stated)	n	n	n	16.4µM
CCOc1cc(NC(=S)NCC2CCCO2)c(OCC)cc1NC(=O)c1ccc(OC)cc1 (configuration not stated)	n	n	n	13µM
Cc1cccc(Cn2c(C)c(C)c3cc(C(=O)NCc4ccco4)ccc32)c1	x	n	x	x
O=C(Nc1ccc(F)c(Cl)c1)N1CCCCCC1	n	n	8.91µM	u
SMILES	IL-2 act	Nrf2 ARE act	BRCA1 expr act	ELG1 repair inh
Clc1ccc(-c2noc(CN3CCOCC3)n2)cc1	n	n	7.94µM	u
O=C(NCCNC(=O)c1ccc(-c2cc(Cl)ccc2Cl)o1)c1cnccn1	n	n	n	x
CCCN1C(=O)c2cc(C(=O)Nc3ccccc3OC)ccc2C1Nc1ccccc1OC (configuration not stated)	n	n	n	u
COc1cc(NC(=O)C2CC(c3cccc(OC)c3OC)=NO2)cc(OC)c1OC (configuration not stated)	n	n	n	12µM
Cc1ccccc1-c1noc(N)c1C#N	n	17.8µM	n	n
COc1cc2c(=O)c(C(=O)c3ccc(F)cc3)cn(Cc3cccc(F)c3)c2cc1OC	x	n	x	x
CC(=O)c1ccc(C(=O)N(Cc2cccnc2)c2nc3c(C)c(C)ccc3s2)cc1	x	n	x	x
COc1ccc(C(=O)COc2ccc(F)cc2)c(O)c1	n	n	11µM	u
CCOC(=O)CNC(=O)c1cc2c(=O)oc3ccccc3c2s1	x	n	n	x
CC(C)CC(=O)/C(=C\c1ccc(Cl)cc1Cl)n1cncn1	n	n	n	21µM
CN1CCN(Cc2nc3ccccc3c(=O)n2Cc2nc(-c3ccccc3F)cs2)CC1	n	u	n	16µM
CCOC(=O)N1CCC(NC(=O)CS(=O)(=O)Cc2nc(-c3cccc(Cl)c3)oc2C)CC1	n	n	n	14.6µM
CCc1ccc(-c2nc(CN3CCCC(C(=O)N4CCN(c5cc(Cl)ccc5C)CC4)C3)c(C)o2)cc1 (configuration not stated)	x	n	x	x
COc1ccc(-c2cc(C(=O)NCc3ccco3)c3ccccc3n2)cc1OC	n	n	n	x
O=c1cc(-c2ccccc2)n2c(SCc3ccc([N+](=O)[O-])cc3)nnc2[nH]1	x	n	x	x
Cc1cc(C)c(Cn2cnc3nc4c(cc3c2=O)CCCC4)c(C)c1	x	n	x	x
CCOC(=O)c1c(C)[nH]c(C(=O)CN2C(=O)NC(C)(c3ccc4ccccc4c3)C2=O)c1C (configuration not stated)	n	n	n	16µM
Fc1ccc(-c2cnn3c(-c4cccs4)ccnc23)cc1	106	u	n	u
CCCCc1ccc(NC(=O)CC(C)(C)C)cc1	n	n	13µM	u
CCOC(=O)c1noc2ncn(CC(=O)Nc3ccccc3OC)c(=O)c12	x	n	n	x
Cc1cccc2nc(-c3ccccc3)nc(N[C@@H](CO)c3ccccc3)c12	n	n	n	9.2µM
COc1ccc(OC)c(NC(=O)Cc2nn(C)c(=O)c3ccccc23)c1	n	n	n	u
CC(C)C[C@@H]1CN(CCCC[C@H]2CNC(=O)C(=O)N2CCC2CCCCC2)C(=O)C(=O)N1Cc1ccccc1	n	n	n	x
COc1ccc(NC(=O)NCc2ccc3c(c2)OCO3)cc1	n	n	n	n
CCc1ccccc1N(c1nc(-c2ccc(OC)c(OC)c2)no1)c1nc(-c2ccc(OC)c(OC)c2)no1	x	n	n	x
SMILES	IL-2 act	Nrf2 ARE act	BRCA1 expr act	ELG1 repair inh
NC(=O)c1cc2ccncc2c2ccccc12	n	n	n	1.3µM
CC(=O)C1=C(c2ccc(Br)cc2)C(=O)c2ccccc2C1=O	n	n	n	3.66µM
NCc1cn(Cc2ccccc2)nc1-c1ccccc1	x	x	n	x
Cc1c(OC(C)C(=O)NCC(O)c2ccccc2)ccc2c3c(c(=O)oc12)CCCC3 (configuration not stated)	n	n	n	15µM
O=C(Nc1ccccc1N1CCOCC1)c1ccc(Cl)c(S(=O)(=O)NCc2ccco2)c1	n	n	n	16.4µM
CN(C)c1ccc(-c2nc3ccccn3c2Nc2ccc3c(c2)OCCO3)cc1	x	n	x	x
COCCOC(=O)C(C#N)c1nc2ccccc2nc1N1CCN(Cc2ccccc2)CC1 (configuration not stated)	n	n	n	u

Compound activity deposited in PubChem by National Center for Advancing Translational Sciences (NCATS).
